Our source for the log2 fold change values is the supplement of paper PMC12819154, “High-throughput peptide-centric local stability assay extends protein–ligand identification to membrane proteins, tissues and bacteria” (Nature Structural & Molecular Biology, 2025).

Compound in the assay: Nc1ncnc2c1ncn2[C@@H]1O[C@H](COP(=O)(O)OP(=O)(O)OP(=O)(O)O)[C@@H](O)[C@H]1O [adenosine 5'-triphosphate]
The assay is described as follows: log2 fold change of tryptic peptide abundance, ligand vs vehicle (limited proteolysis) (log2 ratio); higher = more trypsin-susceptible (destabilized). As to conditions: ligand concentration: 5 mM; sample: E. coli desalted lysate; replicate design: treated before aliquoting. How it is done: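 HT-PELSA: desalted E. coli K-12 BW25113 lysate (with 12 mM MgCl2) incubated with 5 mM ATP (pH 7) or water for 30 min at 25 C, then a 4 min trypsin pulse at 22 C. Peptides were quantified by DIA-MS (4 replicates). Value is the peptide log2 fold change (treated/control); negative = stabilized. Scale: negative = ligand-stabilized region.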
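Note: lysate desalted by size exclusion to strip endogenous ATP, peptide intensities built from DIA-NN precursor signals, and peptides missing any value discarded before comparison.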

UniProt P0CB39, sequence (P0CB39 whole entry): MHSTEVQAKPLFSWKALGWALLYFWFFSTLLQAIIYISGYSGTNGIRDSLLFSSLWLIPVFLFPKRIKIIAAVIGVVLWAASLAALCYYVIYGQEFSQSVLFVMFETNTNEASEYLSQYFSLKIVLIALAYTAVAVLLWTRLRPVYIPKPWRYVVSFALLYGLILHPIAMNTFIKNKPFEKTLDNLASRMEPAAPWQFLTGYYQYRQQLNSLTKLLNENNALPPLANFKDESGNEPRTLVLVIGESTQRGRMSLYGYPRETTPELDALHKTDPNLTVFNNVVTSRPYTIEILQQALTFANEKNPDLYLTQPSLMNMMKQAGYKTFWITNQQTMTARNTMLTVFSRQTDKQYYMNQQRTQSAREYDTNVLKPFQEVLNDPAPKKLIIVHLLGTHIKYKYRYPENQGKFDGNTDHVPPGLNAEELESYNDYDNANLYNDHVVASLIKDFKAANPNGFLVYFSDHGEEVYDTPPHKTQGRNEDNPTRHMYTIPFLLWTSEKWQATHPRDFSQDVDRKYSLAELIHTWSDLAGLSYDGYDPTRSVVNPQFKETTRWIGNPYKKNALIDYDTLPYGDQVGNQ
UniProt P76014, sequence (P76014 whole entry): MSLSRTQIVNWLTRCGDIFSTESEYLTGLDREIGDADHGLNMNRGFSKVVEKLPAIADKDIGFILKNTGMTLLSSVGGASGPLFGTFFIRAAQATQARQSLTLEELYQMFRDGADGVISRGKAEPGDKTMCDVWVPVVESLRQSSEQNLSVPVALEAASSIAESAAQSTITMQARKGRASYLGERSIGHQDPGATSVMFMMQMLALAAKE
UniProt P11868, sequence (P11868 whole entry): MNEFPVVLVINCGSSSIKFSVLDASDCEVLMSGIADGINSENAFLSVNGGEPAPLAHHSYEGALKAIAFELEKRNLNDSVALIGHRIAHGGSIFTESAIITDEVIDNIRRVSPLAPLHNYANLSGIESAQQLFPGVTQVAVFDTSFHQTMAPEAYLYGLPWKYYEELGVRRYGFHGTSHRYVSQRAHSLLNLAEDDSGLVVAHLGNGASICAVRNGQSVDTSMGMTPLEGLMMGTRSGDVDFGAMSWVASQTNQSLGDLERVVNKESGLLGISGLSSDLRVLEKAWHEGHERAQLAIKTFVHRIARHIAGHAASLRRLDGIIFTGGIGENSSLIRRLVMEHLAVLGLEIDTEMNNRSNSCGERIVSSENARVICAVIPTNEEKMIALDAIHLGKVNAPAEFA
UniProt P75974, sequence (P75974 whole entry): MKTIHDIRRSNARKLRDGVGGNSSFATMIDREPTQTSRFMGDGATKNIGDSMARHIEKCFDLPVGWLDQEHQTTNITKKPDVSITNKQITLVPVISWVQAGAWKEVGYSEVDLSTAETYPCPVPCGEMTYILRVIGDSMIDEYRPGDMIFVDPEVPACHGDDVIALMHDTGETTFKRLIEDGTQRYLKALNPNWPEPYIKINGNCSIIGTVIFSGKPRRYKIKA
UniProt P37685, sequence (P37685 whole entry): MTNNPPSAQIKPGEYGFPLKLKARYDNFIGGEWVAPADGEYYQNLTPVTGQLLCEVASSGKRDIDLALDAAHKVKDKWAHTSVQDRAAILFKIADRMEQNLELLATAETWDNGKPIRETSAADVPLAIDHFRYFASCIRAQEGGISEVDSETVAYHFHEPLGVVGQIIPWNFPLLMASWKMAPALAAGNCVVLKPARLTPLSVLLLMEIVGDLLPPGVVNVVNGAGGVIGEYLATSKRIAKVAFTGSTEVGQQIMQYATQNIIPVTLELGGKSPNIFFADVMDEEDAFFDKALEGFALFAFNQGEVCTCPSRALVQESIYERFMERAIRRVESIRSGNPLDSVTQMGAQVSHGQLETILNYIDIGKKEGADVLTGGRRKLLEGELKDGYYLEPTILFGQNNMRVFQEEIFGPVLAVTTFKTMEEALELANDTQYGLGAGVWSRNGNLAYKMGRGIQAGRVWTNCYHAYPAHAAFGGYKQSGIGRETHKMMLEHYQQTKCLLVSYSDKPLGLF
UniProt P00760, sequence (P00760 whole entry): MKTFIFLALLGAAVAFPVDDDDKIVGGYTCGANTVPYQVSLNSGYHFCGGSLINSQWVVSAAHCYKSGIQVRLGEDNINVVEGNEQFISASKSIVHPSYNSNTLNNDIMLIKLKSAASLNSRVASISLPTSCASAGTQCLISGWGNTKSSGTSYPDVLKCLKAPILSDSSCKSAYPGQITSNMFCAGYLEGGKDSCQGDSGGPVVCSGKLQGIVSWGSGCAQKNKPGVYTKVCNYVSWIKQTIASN
UniProt P08957, sequence (P08957 whole entry): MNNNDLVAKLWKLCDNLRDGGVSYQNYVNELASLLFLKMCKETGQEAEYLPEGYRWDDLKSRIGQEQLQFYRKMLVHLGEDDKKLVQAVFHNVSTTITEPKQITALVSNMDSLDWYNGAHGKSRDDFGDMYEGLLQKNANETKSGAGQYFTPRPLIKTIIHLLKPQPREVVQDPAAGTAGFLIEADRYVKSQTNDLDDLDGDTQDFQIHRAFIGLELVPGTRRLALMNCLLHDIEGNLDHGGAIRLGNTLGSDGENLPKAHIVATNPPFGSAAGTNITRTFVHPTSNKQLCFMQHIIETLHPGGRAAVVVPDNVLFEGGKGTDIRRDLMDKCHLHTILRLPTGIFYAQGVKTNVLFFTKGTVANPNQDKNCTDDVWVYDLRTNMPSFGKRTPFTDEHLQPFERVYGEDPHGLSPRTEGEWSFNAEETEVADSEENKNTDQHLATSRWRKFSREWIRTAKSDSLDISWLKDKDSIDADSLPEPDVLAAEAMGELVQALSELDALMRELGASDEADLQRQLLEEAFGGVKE
UniProt P0AD57, sequence (P0AD57 whole entry): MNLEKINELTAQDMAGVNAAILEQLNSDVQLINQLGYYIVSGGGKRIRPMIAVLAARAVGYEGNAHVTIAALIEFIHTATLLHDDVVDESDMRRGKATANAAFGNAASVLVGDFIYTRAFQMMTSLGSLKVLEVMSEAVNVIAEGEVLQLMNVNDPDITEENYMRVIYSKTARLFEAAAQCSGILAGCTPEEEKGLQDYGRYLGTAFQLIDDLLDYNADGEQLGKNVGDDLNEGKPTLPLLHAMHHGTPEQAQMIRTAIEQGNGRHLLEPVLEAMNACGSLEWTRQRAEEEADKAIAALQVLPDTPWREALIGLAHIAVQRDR
UniProt P69789, sequence (P69789 whole entry): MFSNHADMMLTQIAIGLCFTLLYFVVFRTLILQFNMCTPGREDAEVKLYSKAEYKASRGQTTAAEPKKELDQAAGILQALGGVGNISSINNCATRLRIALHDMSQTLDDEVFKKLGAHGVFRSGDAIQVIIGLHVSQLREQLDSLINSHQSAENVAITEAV
UniProt P24255, sequence (P24255 whole entry): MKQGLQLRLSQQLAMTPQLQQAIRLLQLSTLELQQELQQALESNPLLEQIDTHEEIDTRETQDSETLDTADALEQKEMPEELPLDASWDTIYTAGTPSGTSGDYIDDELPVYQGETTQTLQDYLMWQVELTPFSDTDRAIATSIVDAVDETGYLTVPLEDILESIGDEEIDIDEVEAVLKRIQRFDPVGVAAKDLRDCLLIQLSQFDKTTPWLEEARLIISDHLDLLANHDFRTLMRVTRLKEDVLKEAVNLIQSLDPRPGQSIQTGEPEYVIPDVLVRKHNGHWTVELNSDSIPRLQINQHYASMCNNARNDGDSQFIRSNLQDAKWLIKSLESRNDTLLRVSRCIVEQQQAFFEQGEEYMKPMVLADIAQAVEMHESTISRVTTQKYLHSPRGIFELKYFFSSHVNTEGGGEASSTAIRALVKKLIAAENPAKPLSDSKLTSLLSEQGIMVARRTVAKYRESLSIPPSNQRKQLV
UniProt P37197, sequence (P37197 whole entry): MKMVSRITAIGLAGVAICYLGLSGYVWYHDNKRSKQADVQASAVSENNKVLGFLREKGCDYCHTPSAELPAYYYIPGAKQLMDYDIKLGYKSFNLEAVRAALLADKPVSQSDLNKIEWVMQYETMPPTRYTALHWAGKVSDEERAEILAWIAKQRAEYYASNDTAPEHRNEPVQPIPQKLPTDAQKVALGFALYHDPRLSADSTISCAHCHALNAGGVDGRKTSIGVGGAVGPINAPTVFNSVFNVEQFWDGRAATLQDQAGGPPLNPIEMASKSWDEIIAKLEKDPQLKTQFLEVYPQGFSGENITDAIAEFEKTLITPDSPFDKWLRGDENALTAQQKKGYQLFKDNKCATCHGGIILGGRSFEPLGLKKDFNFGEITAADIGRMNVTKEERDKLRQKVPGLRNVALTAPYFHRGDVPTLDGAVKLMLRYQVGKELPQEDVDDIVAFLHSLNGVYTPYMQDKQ
UniProt P31808, sequence (P31808 whole entry): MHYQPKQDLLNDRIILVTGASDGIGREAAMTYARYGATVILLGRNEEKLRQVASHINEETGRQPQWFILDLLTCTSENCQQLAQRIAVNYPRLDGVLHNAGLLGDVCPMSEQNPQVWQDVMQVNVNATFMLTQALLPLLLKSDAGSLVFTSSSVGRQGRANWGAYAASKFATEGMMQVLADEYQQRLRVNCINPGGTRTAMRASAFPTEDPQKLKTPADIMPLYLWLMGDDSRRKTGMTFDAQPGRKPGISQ
UniProt P37908, sequence (P37908 whole entry): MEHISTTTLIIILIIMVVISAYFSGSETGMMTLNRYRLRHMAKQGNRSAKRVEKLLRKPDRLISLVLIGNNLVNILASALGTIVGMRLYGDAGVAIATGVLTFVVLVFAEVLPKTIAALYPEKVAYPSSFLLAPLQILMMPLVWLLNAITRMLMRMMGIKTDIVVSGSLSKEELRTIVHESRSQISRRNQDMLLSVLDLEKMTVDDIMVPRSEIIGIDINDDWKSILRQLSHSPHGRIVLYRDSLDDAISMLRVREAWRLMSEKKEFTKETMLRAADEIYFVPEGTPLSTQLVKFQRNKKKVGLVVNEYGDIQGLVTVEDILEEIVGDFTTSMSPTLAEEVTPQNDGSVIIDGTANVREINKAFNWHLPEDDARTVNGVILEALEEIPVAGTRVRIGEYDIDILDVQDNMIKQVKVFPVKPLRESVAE

As for “UniProt P0A9U1 (peptide sequence: LIASGTPDDLK, peptide start residue: 537)”, the log2 fold change was -0.834.
With “UniProt P21151 (peptide sequence: ISTTLLNLMERK, peptide start residue: 352)”, the log2 fold change is 0.834.
In the case of “UniProt P24255 (peptide sequence: KHNGHWTVELNSDSIPR, peptide start residue: 280)”, the log2 fold change turned out to be 0.899.
With “UniProt P0ACX3 (peptide sequence: NLGVEEVVAK, peptide start residue: 75)”, the log2 fold change stood at 0.583.
On to “UniProt P77316 (peptide sequence: HGDIFGHEFMGEVVETGKDVK, peptide start residue: 54)”, for which the log2 fold change is -0.836.
As for “UniProt P37766 (peptide sequence: AIAPDIAFIR, peptide start residue: 178)”, the log2 fold change is -0.633.
“UniProt P76536 (peptide sequence: ALSGGVGAEELK, peptide start residue: 66)”: the log2 fold change stood at 0.555.
In the case of “UniProt P23898 (peptide sequence: SSLDNVYWQK, peptide start residue: 137)”, the log2 fold change was 0.793.
For “UniProt P06149 (peptide sequence: VRDIEADTPAR, peptide start residue: 232)”, the log2 fold change is -1.35.
“UniProt P69789 (peptide sequence: LYSKAEYK, peptide start residue: 48)”: the log2 fold change is -1.96.
“UniProt P15977 (peptide sequence: RKLSATLESMFADDGVNK, peptide start residue: 661)”: the log2 fold change is -0.78.
Consider “UniProt P25888 (peptide sequence: DLMASAQTGTGK, peptide start residue: 40)”, for which the log2 fold change was -1.66.
In the case of “UniProt P38035 (peptide sequence: APILLNGPTGAGK, peptide start residue: 209)”, the log2 fold change is -1.38.
Then “UniProt P77689 (peptide sequence: INSLAMPVKNEVCDTR, peptide start residue: 270)”, with 1.09; and “UniProt P27129 (peptide sequence: DVEPMQEK, peptide start residue: 157)”, with -0.645.
As for “UniProt Q46800 (peptide sequence: LAFGVAAPTPIR, peptide start residue: 215)”, the log2 fold change was found to be 0.403.
Take “UniProt P76346 (peptide sequence: LHHANDTDSFSATNVH, peptide start residue: 250)”: the log2 fold change is 0.288.
For “UniProt P37675 (peptide sequence: IVDLPMKLVGHK, peptide start residue: 78)”, the log2 fold change came out at 0.735.
Take “UniProt P0AD57 (peptide sequence: QRAEEEADKAIAALQVLPDTPWR, peptide start residue: 286)”: the log2 fold change came out at 0.56.
As for “UniProt P77615 (peptide sequence: AIEELQYQPNKLAR, peptide start residue: 40)”, the log2 fold change was found to be 0.358.
As for “UniProt P10371 (peptide sequence: DYGNDPLPR, peptide start residue: 26)”, the log2 fold change was -0.955.
Then “UniProt P76440 (peptide sequence: EELDEFPASEKEFTSAR, peptide start residue: 286)”, with 0.874; and “UniProt P37685 (peptide sequence: MMLEHYQQTK, peptide start residue: 489)”, with -0.646.
As for “UniProt P27431 (peptide sequence: EMMLELINQPEHFK, peptide start residue: 252)”, the log2 fold change came to 0.714.
In the case of “UniProt P37197 (peptide sequence: GDENALTAQQK, peptide start residue: 330)” it was -0.521; in that of “UniProt P77795 (peptide sequence: IEQVDSPR, peptide start residue: 213)”, -0.95.
Regarding “UniProt P31808 (peptide sequence: TGMTFDAQPGR, peptide start residue: 236)”, the log2 fold change is -0.533.
“UniProt P37908 (peptide sequence: RNQDMLLSVLDLEK, peptide start residue: 188)”: the log2 fold change was -2.2.
As to “UniProt P11868 (peptide sequence: AWHEGHER, peptide start residue: 285)”, the log2 fold change is -1.02.
In the case of “UniProt P15043 (peptide sequence: FGKPFMALIR, peptide start residue: 591)”, the log2 fold change came out at 0.672.
As to “UniProt P33643 (peptide sequence: IKEWILDQR, peptide start residue: 36)”, the log2 fold change is -0.691.
In the case of “UniProt P08957 (peptide sequence: SRIGQEQLQFYR, peptide start residue: 61)” it was 1.09.
As for “UniProt P07604 (peptide sequence: YAWPGNVR, peptide start residue: 410)”, the log2 fold change is -1.06.
On to “UniProt Q46861 (peptide sequence: EALPGWSGVDSTRLDTPGK, peptide start residue: 229)”, for which the log2 fold change came out at 0.959.
In the case of “UniProt P08956 (peptide sequence: ITGDADKDAR, peptide start residue: 763)” it was -3.68; in that of “UniProt P76403 (peptide sequence: SFYYCARTAQVYRK, peptide start residue: 294)”, -0.632; in that of “UniProt P75736 (peptide sequence: SFVDGEWR, peptide start residue: 165)”, -1.28.
“UniProt P00760 (peptide sequence: LKSAASLNSR, peptide start residue: 113)”: the log2 fold change was 0.367.
In the case of “UniProt P52129 (peptide sequence: LQIQGRPLSCYR, peptide start residue: 161)”, the log2 fold change came out at 0.646.
“UniProt P76014 (peptide sequence: EIGDADHGLNMNR, peptide start residue: 32)”: the log2 fold change was -2.08.
Consider “UniProt P0CB39 (peptide sequence: QYYMNQQR, peptide start residue: 350)”, for which the log2 fold change is -0.737.
For “UniProt P0AAT4 (peptide sequence: AHLLKPYLTSR, peptide start residue: 288)”, the log2 fold change worked out at 0.38.
On to “UniProt P00550 (peptide sequence: GASPLSAGDVTNDLSHVRK, peptide start residue: 361)”, for which the log2 fold change came out at 0.413.
Take “UniProt P75974 (peptide sequence: LIEDGTQR, peptide start residue: 178)”: the log2 fold change was 0.336.
Turning to “UniProt P31802 (peptide sequence: GMSGLDTLNALRR, peptide start residue: 64)”, the log2 fold change stood at 0.209.
Turning to “UniProt P15081 (peptide sequence: AFDTLCQQGR, peptide start residue: 30)”, the log2 fold change was -0.599.
With “UniProt P31475 (peptide sequence: AHLNTLMAEMAALKENFRR, peptide start residue: 132)”, the log2 fold change worked out at 0.66.
Regarding “UniProt P77171 (peptide sequence: GRQGAQLTLPGEQFLTHAVR, peptide start residue: 61)”, the log2 fold change stood at 0.909.
